Laboratory results from PubChem BioAssay (EPA / NIEHS).
The source made the active and inactive calls. Rule for the calls: active = hit-call score of the fitted dose curve at least 0.9, where 1 is the maximum; inactive = score below 0.9.

Test: ATG_PXRE_CIS: Attagene CIS-FACTORIAL HepG2 Assay for human Pregnane X Receptor Element (PXRE) (AID 2282957)
Conditions: HepG2 Attagene CIS-FACTORIAL PXRE reporter, mRNA; actives raise or lower the signal
Method: ATG_CIS is a cell-based, multiplexed-readout assay that uses HepG2, a human liver cell line, with measurements taken at 24 hours after chemical dosing in a 24-well plate.ATG_PXRE_CIS is one of 52 assay component(s) measured or calculated from the ATG_CIS assay. It is designed to make measurements of mRNA induction, a form of inducible reporter, as detected with fluorescence intensity signals by Reverse transcription polymerase chain reaction (RT-PCR) and Capillary electrophoresis technology.Data from the assay component ATG_PXRE_CIS was analyzed into 1 assay endpoint. This assay endpoint, ATG_PXRE_CIS, was analyzed with bidirectional fitting relative to DMSO as the negative control and baseline of activity. Using a type of inducible reporter, measures of mRNA for gain or loss-of-signal activity can be used to understand the reporter gene at the transcription factor-level as they relate to the gene NR1I2. Furthermore, this assay endpoint can be referred to as a primary readout, because this assay has produced multiple assay endpoints where this one serves a reporter gene function. To generalize the intended target to other relatable targets, this assay endpoint is annotated to the nuclear receptor intended target family, where the subfamily is non-steroidal.
Human liver HepG2 cells are transiently transfected with multiple reporter transcription units (MRTUs) in 6-well plates using FuGene 6 reagent (Roche; 3 ml FuGene/1 mg DNA). The MRTU constructs are regulated by a cis-regulating element (promoter). […] A major difference between the CIS and TRANS system is that in CIS activities of endogenous TFs are measured, whereas the TRANS assay evaluates changes in activities of exogenous, chimeric NR-Gal4 proteins. […] At the end of 24 hour incubation, total RNA was isolated using TriZol reagent (Invitrogen). The isolated RNA is then reverse-transcribed using oligo(dT) primer and Mo-MLV reverse transcriptase (Invitrogen) with DNAse I (Ambion) treatment for 30 min. The one-tenth of the produced cDNA was amplified by PCR using Taq DNA polymerase (Invitrogen) and two reporter sequence-specific primers. The PCR products were fluorescently labeled by primer extension with 6-arboxyfluorescein (6-FAM) 5'-labeled reporter sequence-specific primer (2 min at 95 C, 20 s at 68 C and 10 min at 72 C) and these products were digested with 5U of HpaI (New England Biolabs) for 2h at 37 C. The fragments were purified using Qiaquick PCR columns (Qiagen), analyzed on an ABI 3130xL genetic analyzer (Applied Biosystems) with peak positions identified by using a set of X-rhodamine (ROX)-labeled MapMarker1000 molecular weight standards (BioVentures). The raw capillary electrophoresis data was processed using Attagraph software (Attagene).
With `OC[C@H]1O[C@@H]2O[C@H]3[C@H](O)[C@@H](O)[C@@H](O[C@H]4[C@H](O)[C@@H](O)[C@@H](O[C@H]5[C@H](O)[C@@H](O)[C@@H](O[C@H]6[C@H](O)[C@@H](O)[C@@H](O[C@H]7[C@H](O)[C@@H](O)[C@@H](O[C@H]8[C@H](O)[C@@H](O)[C@@H](O[C@H]9[C@H](O)[C@@H](O)[C@@H](O[C@H]1[C@H](O)[C@H]2O)O[C@@H]9CO)O[C@@H]8CO)O[C@@H]7CO)O[C@@H]6CO)O[C@@H]5CO)O[C@@H]4CO)O[C@@H]3CO` the AC50 was 22.4 µM (active). In the case of `C=C(C)C(=O)OCCOCCOCCOCCOC(=O)C(=C)C`, the AC50 is reported as 35.3 µM (active). In the case of `COCCOC(=O)c1ccccc1C(=O)OCCOC`, the AC50 is reported as 120 µM (active). With `CC(C)OCCO` the outcome was “inactive”. In the case of `CC(C)CCCCCCc1ccc(OCCOCCO)cc1`, the outcome is reported as “inactive”. With `COc1ccc(COC(C)=O)cc1` the outcome was “inactive”. With `CCCC(=O)C(CC)Sc1ccoc1C` (stereo not given) the AC50 was 5.68 µM (active). In the case of `C[C@H](CCC(=O)NCC(=O)O)[C@H]1CC[C@H]2[C@@H]3[C@H](O)C[C@@H]4C[C@H](O)CC[C@]4(C)[C@H]3C[C@H](O)[C@]12C`, the outcome is reported as “inactive”. For `CCCC(C)=O`, the outcome was “inactive”. With `CCCCCC(=O)CC` the AC50 was 33.4 µM (active). With `CCCCCCCCCCCCS(=O)(=O)Cl` the outcome was “inactive”. In the case of `CCCCCCCCN1CCCC1=O`, the AC50 is reported as 26.2 µM (active). For `CC(=O)CC(=O)Nc1ccccc1`, the outcome was “inactive”. With `O=C1OC(=O)c2c(Br)c(Br)c(Br)c(Br)c21` the outcome was “inactive”. For `C1CCOC1`, the AC50 was 37.3 µM (active). In the case of `Cc1cc(S(=O)(=O)O)ccc1N=Nc1c(O)ccc2ccccc12`, the outcome is reported as “inactive”. In the case of `Cc1c(Cl)cccc1[N+](=O)[O-]`, the outcome is reported as “inactive”. For `CCOC(=O)CCc1ccccc1`, the outcome was “inactive”. With `O=C(O)COCC(=O)O` the outcome was “inactive”. With `N[C@@H](Cc1cc(I)c(Oc2cc(I)c(O)c(I)c2)c(I)c1)C(=O)O` the AC50 was 6.42 µM (active). With `CCCC(=O)OC(C)(C)Cc1ccccc1` the AC50 was 27 µM (active). In the case of `CCCCCCCCc1ccc(S(=O)(=O)O)cc1`, the outcome is reported as “inactive”. For `CCCCCCOC(=O)CCC`, the AC50 was 24.8 µM (active). In the case of `CC(C)C(OC(=O)c1ccccc1)C(C)(C)COC(=O)c1ccccc1` (stereo not given), the AC50 is reported as 1.27 µM (active). With `C=C1CC[C@H](O)C/C1=C/C=C1\CCC[C@]2(C)[C@@H]([C@H](C)/C=C/[C@H](C)C(C)C)CC[C@@H]12` the AC50 was 3.32 µM (active). With `NCCNc1cccc2ccccc12` the outcome was “inactive”. In the case of `CCCCCCOCCOCCO`, the outcome is reported as “inactive”. For `CC(O)C1CCCCC1` (stereo not given), the outcome was “inactive”. In the case of `C=Cc1ccc(C(C)(C)C)cc1`, the AC50 is reported as 27.4 µM (active). In the case of `CCCCCCCC(=O)OCCCCCC`, the AC50 is reported as 28.2 µM (active). For `CCC(Cl)C(Cl)C(Cl)CC(Cl)C(Cl)C(C)Cl` (stereo not given), the AC50 was 0.885 µM (active). In the case of `CCCCCCCCCCCCCCCC(=O)OC/C=C(C)/C=C/C=C(C)/C=C/C1=C(C)CCCC1(C)C`, the AC50 is reported as 3.09 µM (active). For `ON=C1CCCCC1`, the outcome was “inactive”. In the case of `CC1CC(O)CC(C)(C)C1` (stereo not given), the outcome is reported as “inactive”. With `COC(C)(C)CCO` the outcome was “inactive”. In the case of `CCCSc1ccc2nc(NC(=O)OC)[nH]c2c1`, the outcome is reported as “inactive”. With `COc1ccc(OC)c(N=Nc2c(O)ccc3ccccc23)c1` the AC50 was 3.46 µM (active). For `C=CCOC(=O)CCCCCC`, the outcome was “inactive”. With `CC=Cc1ccc(OC)c(OC)c1` the AC50 was 19.5 µM (active). In the case of `COc1ccccc1N=Nc1c(S(=O)(=O)O)cc2cc(S(=O)(=O)O)cc(NC(C)=O)c2c1O`, the AC50 is reported as 25.7 µM (active).
